Assay outcomes as filed in PubChem.
Compounds with a hit are over-represented: about 9.4% of the library has one in this group of screens.
ELG1 DNA repair: inhibitors of ELG1-dependent DNA repair in HEK293T cells. HEK293T ELG1-luciferase reporter, luminescence, 16 h; DNA damage induced by 5-fluorouridine. Potency, µM (top dose mostly 46.1 µM), hits mostly inhibitors. 330,000 tested, 2.3% active; also: nearly all actives have a fitted effect of over 55% in size
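Quantitative HTS, concentration-response format. 2,000 cells/well co-treated with 5-fluorouridine and compound, 16 hr in 5% CO2 at 37 °C; ONE-Glo luminescence read after 30 min.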
NPC1 prom act: NPC1 promoter activation; 320,000 tested, 2.4% active; Huh7 NPC1 promoter luciferase reporter, 24 h; Potency, µM (highest dose often 9.22 µM), hits mostly activators; also: nearly all actives have a fitted effect of over 60% in size
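In 1536-well qHTS, Huh7 cells harboring an NPC1 promoter–luciferase construct received compound for 24 h; activation was quantified by luminescence following luciferase reagent addition.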
SMN2 splice up: SMN2 splice variant enhancement. HEK293 SMN2-luciferase splicing reporter, luminescence, 30-36 h. 210,000 tested, 2.8% active. Potency, µM (doses to about 46.1 µM), hits mostly activators; also: nearly all actives have a fitted effect of over 55% in size
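qHTS luciferase splicing reporter: luminescence rises when SMN2 exon 7 is included in transfected HEK293 cells. Compound exposure lasted 30-36 h at 37C, with 4.5 mM final sodium butyrate as control, followed by a ONE-Glo read.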
ELG1 genotox: inducers of genotoxicity in HEK293T ELG1-luciferase cells; HEK293T ELG1-luciferase reporter, luminescence, 16 h; Potency, µM (titrated, usually from 46 µM), actives largely listed as activators; 330,000 tested, 1.3% active; also: nearly all actives have a fitted effect of over 60% in size
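HEK293T cells expressing luciferase-tagged ELG1 were treated with compound or DMSO for 16 hr at 37°C. Luciferase activity was then read after 30 min with ONE-Glo at room temperature; rising signal flags genetic stress.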
FLuc counter: counter-screen for miR-21 project: firefly luciferase inhibitors or activators. P08659. purified FLuc, Km substrates, luminescence inhibition. Potency, µM (doses to about 57.5 µM), actives largely listed as inhibitors. 360,000 tested, 6.9% active; also: nearly all actives have a fitted effect of over 55% in size
Target sequence (P08659 whole entry, looked up): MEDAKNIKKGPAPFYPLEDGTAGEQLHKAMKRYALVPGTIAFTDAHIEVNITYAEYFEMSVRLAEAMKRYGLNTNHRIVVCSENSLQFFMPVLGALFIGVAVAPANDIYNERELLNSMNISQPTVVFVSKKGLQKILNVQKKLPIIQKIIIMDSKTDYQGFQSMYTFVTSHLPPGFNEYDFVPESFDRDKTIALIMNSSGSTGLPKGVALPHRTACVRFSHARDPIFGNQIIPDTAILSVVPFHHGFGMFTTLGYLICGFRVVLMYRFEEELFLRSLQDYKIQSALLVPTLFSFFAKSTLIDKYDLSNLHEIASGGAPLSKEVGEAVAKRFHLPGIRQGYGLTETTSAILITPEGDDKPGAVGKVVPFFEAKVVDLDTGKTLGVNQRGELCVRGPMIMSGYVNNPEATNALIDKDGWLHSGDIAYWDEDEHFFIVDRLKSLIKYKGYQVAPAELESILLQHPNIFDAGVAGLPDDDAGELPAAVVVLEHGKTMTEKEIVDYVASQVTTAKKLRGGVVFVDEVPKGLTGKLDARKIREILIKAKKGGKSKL
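Purified P. pyralis luciferase, 10 nM final, with Km-level 10 uM D-luciferin and 10 uM ATP in 50 mM Tris acetate pH 7.5, 10 mM Mg acetate, 0.01% Tween-20, 0.05% BSA; 6-point qHTS titration about 60 µM downward; luminescence read.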
Rab9 promoter act: Rab9 promoter activation. Huh7 Rab9 promoter-luciferase reporter, luminescence, 24 h. Potency, µM (titrated, usually from 9.22 µM), most hits filed as activators. 320,000 tested, 2.8% active. AID 485297; also: nearly all actives have a fitted effect of over 60% in size
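Steps: seed 1500 Huh7 Rab9-luc cells per well, rest 2 h at 37 °C; add compound in DMSO; incubate 24 h; add luciferase reagent, 10 min ambient; read luminescence.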
Each line names hits and unclear results; the compound was inactive in the other large screens. Calls follow the shape of the dose curve; as a rule, active = well fitted curve in the direction sought with a large enough effect; inconclusive = small, poorly fitted or top-dose-only effect, or another doubt; inactive = no such curve, though single readings can be large; an effect the other way counts as inactive or inconclusive.

CCOC(=O)c1sc(N)c(C(=O)OCC)c1COC(=O)C1CC(=O)N(Cc2ccco2)C1 (centres undefined)	ELG1 DNA repair inconclusive
C/C(=N/NC(=O)c1ccc(Br)o1)c1cccc(NC(=O)c2ccc(C)o2)c1	ELG1 DNA repair inconclusive, FLuc counter 11µM
Cc1cc(NC(=O)c2ccc3c(c2)OCCO3)ccc1NC(=O)c1cc2ccccc2o1	ELG1 DNA repair inconclusive, FLuc counter 2.7µM
CCOC(=O)N1CCC(N2Cc3cccc(C(=O)NCc4ccc5c(c4)OCO5)c3C2=O)CC1	ELG1 DNA repair 23µM (no result: SMN2 splice up)
CN=c1scc(-c2ccc([N+](=O)[O-])cc2)n1/N=C/c1ccco1	ELG1 DNA repair inconclusive, NPC1 prom act inconclusive, ELG1 genotox inconclusive, FLuc counter inconclusive, Rab9 promoter act 0.4µM (no result: SMN2 splice up)
CC(C)(C)c1ccc(OCC(=O)Nc2cccc(S(=O)(=O)NC3=NCCCCC3)c2)cc1	FLuc counter 11µM (no result: SMN2 splice up)
CC(=O)c1sc(-c2ccccc2)cc1NS(=O)(=O)c1ccc(C)cc1	none (no result: SMN2 splice up)
C/C(=N/NC(=O)c1ccc(C)s1)c1cccc(NC(=O)COc2ccc(Cl)cc2Cl)c1	ELG1 DNA repair inconclusive, NPC1 prom act 0.56µM, FLuc counter 2.1µM, Rab9 promoter act 0.5µM
NCC(O)C1CCCCCCC1 (centres undefined)	none (no result: ELG1 DNA repair, ELG1 genotox, FLuc counter)
CCOC(=O)Cc1csc(NC(=O)/C=C/c2ccc(Cl)cc2)n1	FLuc counter 2.4µM (no result: SMN2 splice up)
C/C(=N\NC(=O)CSc1nc(C)[nH]c1[N+](=O)[O-])c1ccc(F)cc1	ELG1 DNA repair inconclusive, FLuc counter 15µM, Rab9 promoter act inconclusive (no result: SMN2 splice up)
Cc1nc2cc(NCc3ccc(Cl)cc3)ccc2n1C	ELG1 DNA repair inconclusive, NPC1 prom act 0.447µM, ELG1 genotox 2.59µM, FLuc counter 2.13µM, Rab9 promoter act 0.447µM (no result: SMN2 splice up)
COc1ccc(NC(=O)C2CCN(S(=O)(=O)c3cccc(-c4noc(C)n4)c3)CC2)cc1OC	none (no result: ELG1 DNA repair, NPC1 prom act, SMN2 splice up, ELG1 genotox, Rab9 promoter act)
O=C(Nc1cccc(NC(=O)c2cccc(F)c2)n1)c1cccc(F)c1	ELG1 DNA repair inconclusive, FLuc counter 19µM (no result: SMN2 splice up)
CCOc1ccc(Nc2ncnc3c2nc2n3CCCCC2)cc1	none (no result: ELG1 DNA repair, NPC1 prom act, SMN2 splice up, ELG1 genotox, Rab9 promoter act)
C/C(=N/NC(=O)c1cnccn1)c1ccncc1	ELG1 DNA repair inconclusive
Cn1c(CCN2CCN(c3ccccn3)CC2)nc2cc(NC(=O)COc3ccc(Cl)cc3)ccc21	ELG1 DNA repair 9.2µM (no result: SMN2 splice up)
Cc1cc(C)c(-n2c(SCc3nc4ccccc4s3)n[nH]c2=O)c(C)c1	none (no result: SMN2 splice up)
O=C(NCCOCCn1c(=O)oc2ccccc21)Nc1ccc(Cl)cc1	none (no result: ELG1 DNA repair, NPC1 prom act, ELG1 genotox, Rab9 promoter act)
O=C(CCNS(=O)(=O)c1c(Cl)cccc1Cl)OCC(=O)c1ccccc1	none
COc1ccc(C(=O)COC(=O)c2ccc(NC(=O)c3ccccc3)cc2)cc1	none
Cc1ccc(S(=O)(=O)Oc2ccc(C)cc2/C=N/N=C2\NC(=O)C(C)S2)cc1 (centres undefined)	ELG1 DNA repair inconclusive, ELG1 genotox inconclusive, FLuc counter 9.5µM, Rab9 promoter act inconclusive
O=C(CCC(=O)c1ccc[nH]1)c1ccc(Cl)cc1	ELG1 DNA repair inconclusive, NPC1 prom act 3.16µM, SMN2 splice up inconclusive, ELG1 genotox 8.2µM, FLuc counter 12µM, Rab9 promoter act 1.58µM
COc1cc(C(=O)Oc2ccccc2/C=N/NC(=O)c2ccc(Cl)cc2Cl)cc(OC)c1OC	ELG1 DNA repair inconclusive, NPC1 prom act 3.5µM, SMN2 splice up inconclusive, FLuc counter inconclusive, Rab9 promoter act inconclusive
COc1ccc(NC(=O)CSc2oc(-c3ccc(F)cc3)nc2S(=O)(=O)c2ccc(C)cc2)c(OC)c1	none (no result: ELG1 DNA repair, NPC1 prom act, ELG1 genotox, Rab9 promoter act)
COc1ccccc1N=Nc1ccc(O)c2ncccc12	ELG1 DNA repair inconclusive, ELG1 genotox inconclusive, FLuc counter 6.7µM (no result: SMN2 splice up)
CCn1ccc2cc(S(=O)(=O)N3CCC(C(=O)NCCc4ccccc4Cl)CC3)ccc21	none (no result: ELG1 DNA repair, NPC1 prom act, SMN2 splice up, ELG1 genotox, Rab9 promoter act)
O=C(/C=C\c1ccc2c(c1)OCO2)NC1CC(=O)N(c2ccc(F)cc2)C1 (centres undefined)	none (no result: ELG1 DNA repair, NPC1 prom act, SMN2 splice up, ELG1 genotox, Rab9 promoter act)
CS(=O)(=O)NCCSc1cc(C(F)(F)F)nc2ccccc12	none (no result: SMN2 splice up)
Cc1ccc(-c2nc(S(=O)(=O)c3ccc(C)cc3)c(N(C)C)o2)cc1	NPC1 prom act inconclusive (no result: SMN2 splice up)
CC1CCc2c(C(=O)Nc3nccs3)csc2C1 (centres undefined)	ELG1 DNA repair inconclusive, NPC1 prom act inconclusive, SMN2 splice up inconclusive, ELG1 genotox inconclusive, FLuc counter 4.8µM, Rab9 promoter act inconclusive
